Screens (PubChem)
p97 inhibitor = inhibitors of human p97 ATPase, primary screen, biochemical | Transitional endoplasmic reticulum ATPase (Homo sapiens), P55072 | recombinant p97 ATPase, Kinase-Glo ATP luminescence, 3 h | inhibition, % at 8 µM | 220,000 compounds, 0.42% hits; in the data active means inhibition above about 15%;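 further: 0% = DMSO vehicle and 100% = wells lacking enzyme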
S1P4 antagonist = S1P4 receptor antagonists, primary screen, cell-based; inhibition, % at 4.98 µM; 220,000 compounds, 0.26% hits; S1P4-expressing cells, antagonist mode, reporter read-out; in the data active means inhibition above about 29%;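 further: 0% = wells stimulated with agonist and 100% = vehicle wells without agonist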
Target sequence (O95977 whole entry, looked up): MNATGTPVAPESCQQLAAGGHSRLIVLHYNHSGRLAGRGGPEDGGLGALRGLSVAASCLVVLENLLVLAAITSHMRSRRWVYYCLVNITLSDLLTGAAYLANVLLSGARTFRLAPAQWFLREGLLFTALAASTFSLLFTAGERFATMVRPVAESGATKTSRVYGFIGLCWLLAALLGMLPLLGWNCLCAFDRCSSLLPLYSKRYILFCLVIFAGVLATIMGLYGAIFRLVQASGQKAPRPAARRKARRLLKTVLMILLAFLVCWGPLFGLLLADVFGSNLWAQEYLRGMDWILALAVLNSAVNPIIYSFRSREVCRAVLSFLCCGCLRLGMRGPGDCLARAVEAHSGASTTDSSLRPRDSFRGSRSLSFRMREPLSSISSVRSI
SUMO HTRF inh = inhibitors of in vitro SUMOylation cascade, primary screen, biochemical, HTRF, uHTS | 290,000 compounds, 0.36% hits | SUMO-conjugating enzyme UBC9 (Homo sapiens), P63279 | AID 2006, 2009 | inhibition, % at 35 µM | HTRF SUMOylation assay, SAE1/SAE2 + UBC9; in the data active means inhibition above about 50%, passing the limit was not always enough
Target sequence (P63279 whole entry, looked up): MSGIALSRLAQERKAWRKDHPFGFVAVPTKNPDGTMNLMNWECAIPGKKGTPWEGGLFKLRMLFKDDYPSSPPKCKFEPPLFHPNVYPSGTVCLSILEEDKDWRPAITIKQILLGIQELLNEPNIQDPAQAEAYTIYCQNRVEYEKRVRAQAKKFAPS
S1P4 ag = S1P4 receptor agonists, primary screen, cell-based; 220,000 compounds, 0.35% hits; activation, % at 4.98 µM; S1P4-expressing cell line, agonist reporter assay; AID 1509, 2009; in the data active means activation above about 11%;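 further: 0% = DMSO vehicle and 100% = reference agonist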
DTT redox prof = compounds producing H2O2 with reducing agent – biochemical, NIH compound library profiling, artefact control for MLSCN library redox annotation, primary screen. DTT-dependent redox cycling H2O2, phenol red/HRP absorbance; 100% = 100 µM peroxide control, 0% = buffer. activation, % at 10 µM. 200,000 compounds, 0.03% hits. AID 878, 2007;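 active means activation of at least 50% relative to the plate's high and low controls in the primary single-dose screen; inactive means activation below 50%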;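 further: compound incubated with DTT at 0.8 mM final as the reducing agent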
S1P3 antag-1 = S1P3 receptor antagonists, primary screen, cell-based | AID 485, 2006 | CHO S1P3 NFAT-BLA reporter, FRET fluorescence, antagonist mode | Sphingosine 1-phosphate receptor 3 (Homo sapiens), Q99500 | 170,000 compounds, 0.27% hits | inhibition, % at 4.98 µM;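 active means inhibition above the plate cutoff, the mean inhibition of test wells on that plate plus 3 SD, cut at about 28% in these data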;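 further: cells challenged with S1P at its EC80 of 0.8 µM; blue over green emission ratio from cleaved BLA substrate after 4 h stimulation; 0% = S1P-stimulated wells and 100% = unstimulated DMSO-only wells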
S1P3 antag-2 = S1P3 receptor antagonists, retest, confirmation, cell-based; shares compounds with S1P3 antag-1; CHO S1P3 NFAT-BLA reporter, FRET, antagonist mode; inhibition, % at 4.98 µM; 240 compounds, 30% hits;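 active means inhibition above the hit threshold that was computed for the earlier primary screen, cut at about 30% in these data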;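 further: 0% = S1P-stimulated wells and 100% = unstimulated DMSO-only wells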
DTT redox conf = redox cycling H2O2 generation, confirmed; EC50, µM; DTT-dependent redox cycling H2O2, phenol red-HRP absorbance; 60 compounds, 40% hits; shares compounds with DTT redox prof;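 active means EC50 under a set limit for hydrogen peroxide production with the reducing agent DTT present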
p97 inh conf = p97 ATPase inhibitors, retest, confirmation, biochemical; shares compounds with p97 inhibitor; recombinant p97 ATPase, Kinase-Glo ATP luminescence; inhibition, % at 8 µM; 760 compounds, 44% hits;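 active means percent inhibition of p97 ATPase above a set limit, the primary screen's mean plus 3 SD, cut at about 15% in these data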;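 further: 0% = DMSO wells and 100% = wells lacking p97 protein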
S1P4 antag conf = S1P4 receptor antagonists, human, confirmation, cell-based. shares compounds with S1P4 antagonist. S1P4-expressing cell line, antagonist mode, reporter read-out. AID 1524, 2009. inhibition, % at 4.98 µM. 520 compounds, 71% hits; in the data active means inhibition above about 30%
S1P1 antag = S1P1 receptor antagonists, human, counter-screen for S1P4 antagonist project, cell-based; shares compounds with S1P4 antagonist; cell-based S1P1 antagonist counterscreen, inhibition; inhibition, % at 4.98 µM; 520 compounds, 37% hits; in the data active means inhibition above about 40%;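 further: receptor stimulated with S1P near its EC80; 0% = agonist stimulated wells and 100% = vehicle only wells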
* hit, by the source's call; x = no result shown. Sampled rows, rich in hits. Any-hit rate of the full collection: about 1.1%.

SMILES | p97 inhibitor | S1P4 antagonist | SUMO HTRF inh | S1P4 ag | DTT redox prof | S1P3 antag-1 | p97 inh conf | others
Cc1ccc(S(=O)(=O)N(C)C/N=C(\N)N[N+](=O)[O-])cc1 | 15.4* | -2.5 | 7.6 | -0.8 | -0.3 | -0.1 | 7.4
COCCCNC(=O)c1c(NC(=O)c2ccco2)n(Cc2ccccc2)c2nc3ccccc3nc12 | 23.7* | 1.5 | 98.4* | 3.3 | -0.8 | -5.7 | 3.8
Cc1cc(N2CCNCC2)nc2ccccc12 | x | x | 13.8 | x | x | x | x
Cc1nc2c(=O)n(C)c(=O)nc-2n(C)n1 | 31.0* | 97.0* | 103.0* | 1.9 | 292.7* | x | 38.3* | DTT redox conf=2.76*
Nc1ccnn1C1CCNCC1 | 2.5 | -6.6 | 11.1 | 0.5 | 2.8 | -4.9 | x
O=C(O)C1Cc2ccccc2N2CCCC12 (stereo not drawn) | x | x | 8.5 | x | x | x | x
Nc1ccccc1-[n+]1c(-c2ccccc2)cc(-c2ccccc2)cc1-c1ccccc1 | 15.7* | -8.1 | 9.1 | 1.6 | x | -8.6 | 10.4
CCOC(=O)c1c(NS(=O)(=O)c2ccccc2)n(CCCOC)c2nc3ccccc3nc12 | 45.0* | 4.7 | 100.0* | 1.6 | 0.3 | 2.3 | 17.0*
C[C@]12CCC3=C4CCC(=O)C=C4CC[C@H]3C1CC[C@@H]2O (stereo partly drawn) | x | x | -7.0 | x | x | x | x
Cc1ccc(OCCOc2cccc(C=C3C(=O)NC(=O)NC3=O)c2)c(C)c1 | x | x | 15.7 | x | x | x | x
CCCC(C)n1[nH]c(=O)c2c1NC(=O)CSC2c1ccccc1 (stereo not drawn) | 0.5 | -6.5 | 2.2 | 0.8 | x | 14.9 | x
CN1CCC(n2nccc2N)CC1 | 14.8* | -5.5 | -1.8 | 0.9 | 2.5 | -12.9 | 2.0
O=C1NC(=O)N(Cc2ccccc2)C(=O)/C1=C\C=C\c1ccco1 | 2.3 | -20.4 | 11.6 | 0.1 | 5.2 | -16.4 | x
CCOC(=O)CC(NC(=O)C(Cc1ccc(N(CCCl)CCCl)cc1)NC(C)=O)C(=O)OCC (stereo not drawn) | 1.1 | 5.3 | 15.6 | 1.5 | -0.2 | -0.4 | x
CC(=O)N1N=C2C3CCN(CC3)C2C1c1ccc(C)cc1 (stereo not drawn) | 0.9 | 1.9 | -10.1 | -0.7 | -0.4 | -21.0 | x
CCn1nc(-c2ccccc2)nc2c(=O)n(C)c(=O)nc1-2 | 37.1* | 10.7 | 104.0* | 1.9 | 139.8* | 103.2* | 34.3* | DTT redox conf=0.9*
O=C(c1ccc(-c2ccccc2)cc1)C1CCCN(Cc2ccn[nH]2)C1 (stereo not drawn) | -8.7 | -14.3 | 8.4 | 0.3 | -0.7 | 10.1 | x
Cc1nn(CC(=O)N2CCC3(CC2)OCCO3)c(=O)c2cc3ccccc3n12 | x | x | -4.7 | x | x | x | x
C[C@]12CC[C@@H]3c4ccc(O)c(O)c4CC[C@H]3[C@@H]1CC[C@@H]2O | 22.7* | 8.1 | 0.6 | 0.1 | x | -5.0 | 4.7
O=C(NCc1ccccc1)c1cccn(Cc2cccc(Cl)c2)c1=O | x | x | -5.0 | x | x | x | x
CCn1c(C)c(C(=O)Nc2ccc(OC)cc2)c2cc(OC)ccc21 | x | x | 1.7 | x | x | x | x
COC(=O)[C@@H](N)CCCN=C(N)N[N+](=O)[O-] | x | x | 8.9 | x | x | x | x
CN1C(=O)C(=Cc2ccc(N3CCOCC3)o2)C(=O)N(C)C1=S | 19.1* | -1.6 | 1.4 | -0.8 | 8.9 | 3.3 | -1.5
O=C(O)CC1OCC=C2CN3CCC45C6=CC(=O)C(=O)C([N+](=O)[O-])=C6NC4C1C2CC35 (stereo not drawn) | 38.3* | 0.7 | 100.5* | 0.8 | x | 0.1 | 36.6*
c1ccc2c(c1)Sc1ccccc1N2CC1CN2CCC1CC2 (stereo not drawn) | 17.7* | 15.5 | 7.7 | 0.8 | x | 8.6 | 15.2*
SMILES | p97 inhibitor | S1P4 antagonist | SUMO HTRF inh | S1P4 ag | DTT redox prof | S1P3 antag-1 | p97 inh conf | others
O=C1NC(=O)N(Cc2ccco2)C(=O)/C1=C/C=C/c1ccco1 | 31.2* | 6.1 | 72.9* | 0.4 | x | -1.2 | 12.1
CCCCNC(=O)c1c(N)n(CCCOC)c2nc3ccccc3nc12 | 21.7* | -27.5 | 99.1* | 2.8 | -2.8 | x | -2.2
O=C1C(=O)c2ccccc2-c2ccccc21 | 31.9* | 98.5* | 100.2* | -2.9 | 284.5* | x | 38.0* | DTT redox conf=0.71*;S1P4 antag conf=115.9*;S1P1 antag=142.9*
CC(=O)N1N=C2C3CCN(CC3)C2C1c1cccc2ccccc12 (stereo not drawn) | 16.0* | 4.2 | -2.5 | -1.2 | 0.4 | -13.1 | 10.8
CCN1C(=O)C(=Cc2ccc(N3CCOCC3)o2)C(=O)N(CC)C1=S | 1.4 | 5.5 | 24.5 | 1.0 | x | -1.6 | x
CC1CCC[C@H](O)CCCCCc2cc(O)cc(O)c2C(=O)O1 (stereo partly drawn) | 16.8* | 1.0 | 14.3 | -0.4 | -0.2 | 10.8 | 24.6*
COc1ccc(Cn2c(N)c(C(=O)NCc3ccco3)c3nc4ccccc4nc32)cc1OC | 32.0* | 1.9 | 99.9* | 0.6 | 1.8 | 8.9 | 6.8
Clc1ccccc1CNC1CN2CCC1CC2 (stereo not drawn) | 6.4 | -11.0 | -5.1 | 3.5 | 0.8 | 3.1 | x
CC(=NCCCn1ccnc1)c1c(O)n(C2CCCCC2)c(=O)[nH]c1=O | 6.1 | -9.4 | 12.0 | -3.4 | x | -7.3 | x
COCCCNC(=O)c1c(N)n(Cc2ccco2)c2nc3ccccc3nc12 | 5.7 | 6.2 | 38.6 | 1.5 | x | 11.8 | x
CN1CCN(c2ccc(N)cc2Cl)CC1 | 7.5 | 5.2 | -0.6 | 1.9 | -0.1 | -16.4 | x
N#CC(C#N)=NNc1ccc(S(N)(=O)=O)cc1 | 23.4* | -13.6 | 23.5 | 1.4 | x | -5.8 | 25.0*
C[C@H]1CCC/C=C/C2C[C@H](O)CC2[C@H](O)/C=C/C(=O)O1 (stereo partly drawn) | 3.7 | 51.5* | -21.1 | -0.9 | 0.3 | 45.7* | x | S1P3 antag-2=16.1;S1P4 antag conf=97.3*;S1P1 antag=27.9
